About 83,000 compounds went through this panel and 20% of them were active in at least one assay; those are over-represented in the sample as a whole.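 Compound tested at a single concentration for 48 hours in 96-well plates; a percent growth value below 10 was scored as active.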 The source made the active and inactive calls.
Each compound was assayed on ACHN renal (assay: NCI-60 one-dose screen, 48 h (100 = growth as untreated, 0 = no growth, -100 = all killed)). Conditions: 10 µM unless noted.
With `COC(=O)[C@]12CC[C@@H](C)[C@H](C)[C@@H]1C1=CC[C@@H]3[C@@]4(C)C[C@@H](OC(C)=O)[C@H](O)[C@@](C)(COC(C)=O)[C@@H]4[C@H](O)C[C@@]3(C)[C@]1(C)CC2` the growth was -91.9% (active). For `N#Cc1c(-c2ccco2)nc2c(c(-c3ccccc3)nn2-c2ccccc2)c1-c1ccc(O)cc1`, the growth was 72.4% (inactive). For `CC(=O)c1c(C)[nH]c(-c2nc3ccc(N4CCN(C)CC4)cc3[nH]2)c1-c1ccc2c(c1)OCCO2`, the growth was 29.3% (inactive). With `COc1ccc(C(=O)c2ccc(C)cc2)c(OC)c1OC` the growth was 97.3% (inactive). `C[C@H]1OC(=O)/C=C/[C@@H](O)[C@@H](O)CCCCCCCC[C@@H]1O` was tested, and the growth was 100% (inactive). For `COc1ccccc1-n1cnc(N)c1C(=O)c1cc(OC)c(OC)c(OC)c1`, the growth was 58.6% (inactive). With `COc1ccc(/C=C(\C#N)c2cc3ccccc3n2S(C)(=O)=O)cc1` the growth was 91.2% (inactive). `Cc1cccc2c1NC(=O)[C@@]21[C@H](C(=O)c2ccccc2)[C@]2(C(=O)Nc3ccccc32)[C@H]2CCCN21` was tested, and the growth was 5.91% [100 µM] (active). For `N=c1ccc2nc3c(cc(N)c4ccccc43)oc-2c1`, the growth was -94.4% (active). With `COc1cccc(-c2nn(-c3ccccc3)cc2-c2ccnc(NCCCNS(=O)(=O)c3ccc(Br)cc3)c2)c1` the growth was 48.3% (inactive). `Cc1ccc(-c2nn(Cc3cn(-c4cc(C)nc5ccccc45)nn3)c3ncnc(N)c23)cc1` was tested, and the growth was 31.9% (inactive). For `COc1ccc2c(c1)c1nc3cc(C)c(C)cc3nc1n2CCN(C)C`, the growth was -11.4% (active). For `CC(=O)n1c(/C(C#N)=C/c2ccc(N(C)C)cc2)cc2ccccc21`, the growth was 47.5% (inactive). With `C[C@H]1[C@H]2C3=CC[C@@H]4[C@@]5(C)C/C(=C/c6ccco6)C(=O)C(C)(C)[C@@H]5CC[C@@]4(C)[C@]3(C)CC[C@@]2(C(=O)N2CCOCC2)CC[C@@H]1C` the growth was 53.7% (inactive). In the case of `Fc1ccc(Nc2ccc3c(OCCCN4CCOCC4)cccc3n2)cc1F`, the growth is reported as 78.3% (inactive). For `COc1cccc(-c2nn(-c3ccccc3)cc2-c2ccnc(NCCNS(=O)(=O)c3ccc(C(F)(F)F)cc3)c2)c1`, the growth was 8.66% (active). For `Cn1cnc2c1c(=O)n(CCC(=O)Nc1ccc(F)cc1)c(=O)n2C`, the growth was 114% (inactive). For `COCCNC1=C(Cl)C(=O)c2ccccc2C1=O`, the growth was 104% (inactive). In the case of `CCCCn1c(-c2ccc(O)cc2)cn2c3c(=O)[nH]c(=O)n(C)c3nc12`, the growth is reported as 92.6% (inactive). For `Cc1ccc(N(CC(=O)Nc2ccc(S(=O)(=O)NC3CCN(C)CC3)cc2)S(=O)(=O)c2ccc(Cl)cc2)cc1`, the growth was 96.6% (inactive). With `CC(=O)OC[C@]12CC[C@@H](/C(C)=N/O)[C@@H]1[C@H]1CC[C@@H]3[C@@]4(C)CCCNC(C)(C)[C@@H]4CC[C@@]3(C)[C@]1(C)CC2` the growth was 88% (inactive). `Clc1ccc(Cn2cc(-c3nc4ccc(Br)nc4n3Cc3ccc(Cl)cc3)c3cccnc32)cc1` was tested, and the growth was 75% (inactive). With `CN1CCN(CCOc2ccc(-c3cnc4c(-c5cccc(F)c5)cnn4c3)cc2)CC1` the growth was 70.2% (inactive). In the case of `CN1CCN(c2nc(-c3csc(-c4cccs4)n3)cc3ccccc23)CC1`, the growth is reported as 31.4% (inactive). With `CCN(CC)CCCCCCNc1ccnc2cc(Cl)ccc12` the growth was 111% (inactive). For `CCCCCCCC(=O)SCC/C=C/[C@@H]1CC(=O)NCc2cccc(n2)CN(Cc2ccc(Cl)cc2)CC(=O)N[C@@H](C(C)C)C(=O)O1`, the growth was -15.5% (active). For `c1cc(N2CCCC2)c2nc(-c3[nH]ncc3Nc3ncnc4[nH]ccc34)[nH]c2c1`, the growth was -14.6% (active). `COc1ccc(C2=NN(c3nc(-c4ccc(OC)cc4)c(C#N)c(=O)n3C)C(=O)CC2)cc1` was tested, and the growth was 101% (inactive). For `Cc1ccc(S(=O)(=O)Nc2ccc(-c3cc(-c4cccc(F)c4)c(C#N)c(N)n3)cc2)cc1`, the growth was -71.9% (active). For `CC(C)(C)c1ccc(OCCCCCCCN2CCNCC2)cc1`, the growth was 13.6% (inactive). `COC(=O)CNc1nc(N(C)O)nc(N(C)O)n1` was tested, and the growth was 23.8% (inactive). For `COc1cc2ncnc(Nc3ccc(Oc4ccnc(C)c4)c(C)c3)c2cc1NC(=O)CC1CCSS1` (centres undefined), the growth was 10.5% (inactive). `C=C(C)[C@@H]1CC[C@]2(C)[C@H](CC[C@@H]3[C@H]4[C@H]5OC[C@@]4(CCC5(C)C)CC[C@]32C)[C@@]1(C)CCCN` was tested, and the growth was 59% (inactive). For `c1ccc(-c2nc(Nc3ccc(-c4nc5ccccc5[nH]4)cc3)nc(N3CCOCC3)n2)cc1`, the growth was -58.9% (active). `CCOC(=O)C1OC1(c1ccccc1)c1ccccc1` (centres undefined) was tested, and the growth was 103% (inactive). In the case of `CCN1CCN(C(=O)[C@@]2(C)CC[C@]3(C)CC[C@]4(C)C(=CC(=O)[C@@H]5[C@@]6(C)CC[C@H](OCCC#N)C(C)(C)[C@@H]6CC[C@]54C)[C@@H]3C2)CC1`, the growth is reported as 98.3% (inactive). For `O=S(=O)(NCCNc1cc(-c2cn(-c3ccccc3)nc2-c2cccc(O)c2)ccn1)c1cccc(F)c1`, the growth was 36.3% (inactive). `N#CC1=C(N)Oc2ccc3ccccc3c2C1c1ccccc1` (centres undefined) was tested, and the growth was 37.3% (inactive). In the case of `COc1ccc(-c2cc(=O)oc3ccc(Cl)cc23)cc1F`, the growth is reported as 34.8% (inactive).

— PubChem BioAssay (NCI)
